# Test results published in the supplement of paper PMC4466140.
# Assays:
# Experiment in all cases: SPOT peptide array binding signal intensity (averaged, normalized) (arbitrary units (background-subtracted, floor 0; scale differs between SH3 domains)); higher = stronger binding of the SH3 domain to the peptide
# AgAbp1 = biological target: AgAbp1
# Summary of the method: (§1)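 To measure binding, SH3 domains from four yeast species were fused to GST, expressed in E. coli BL21(DE3) and purified on glutathione Sepharose. Each domain was incubated at 10 μg/ml overnight at 4°C on cellulose membranes with synthetic 15-mer peptides whose cysteines were replaced by serines. Anti-GST antibody, an HRP anti-mouse secondary and luminol were used for detection, and images were quantified with Genespotter. Reported binding signal is normalized, background-subtracted spot intensity averaged over replicates, in arbitrary units that differ between domains.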
# AgBbc1 = biological target: AgBbc1
# Summary of the method: as §1
# AgBem1-D1 = biological target: AgBem1-D1
# Summary of the method: as §1
# AgBzz1-D1 = biological target: AgBzz1-D1
# Summary of the method: as §1
# AgBzz1-D2 = biological target: AgBzz1-D2
# Summary of the method: as §1
# AgCyk3 = biological target: AgCyk3
# Summary of the method: as §1
# AgFus1 = biological target: AgFus1
# Summary of the method: as §1
# AgHof1 = biological target: AgHof1
# Summary of the method: as §1
# AgHse1 = biological target: AgHse1
# Summary of the method: as §1
# AgLsb1 = biological target: AgLsb1
# Summary of the method: as §1
# AgLsb4 = biological target: AgLsb4
# Summary of the method: as §1
# AgMyo5 = biological target: AgMyo5
# Summary of the method: as §1
# AgNbp2 = biological target: AgNbp2
# Summary of the method: as §1
# AgRvs167 = biological target: AgRvs167
# Summary of the method: as §1
# AgSho1 = biological target: AgSho1
# Summary of the method: as §1
# AgSla1-D1-D2 = biological target: AgSla1-D1-D2
# Summary of the method: as §1
# AgSla1-D3 = biological target: AgSla1-D3
# Summary of the method: as §1
# CaAbp1-D1 = biological target: CaAbp1-D1
# Summary of the method: as §1
# CaAbp1-D2 = biological target: CaAbp1-D2
# Summary of the method: as §1
# CaBbc1 = biological target: CaBbc1
# Summary of the method: as §1
# CaBem1-D1 = biological target: CaBem1-D1
# Summary of the method: as §1
# CaBzz1-D1 = biological target: CaBzz1-D1
# Summary of the method: as §1
# CaBzz1-D2 = biological target: CaBzz1-D2
# Summary of the method: as §1
# CaCyk3 = biological target: CaCyk3
# Summary of the method: as §1
# CaFus1 = biological target: CaFus1
# Summary of the method: as §1
# CaHof1 = biological target: CaHof1
# Summary of the method: as §1
# CaHse1 = biological target: CaHse1
# Summary of the method: as §1
# CaLsb1 = biological target: CaLsb1
# Summary of the method: as §1
# CaLsb4 = biological target: CaLsb4
# Summary of the method: as §1
# CaMyo5 = biological target: CaMyo5
# Summary of the method: as §1
# CaNbp2 = biological target: CaNbp2
# Summary of the method: as §1
# CaRvs167 = biological target: CaRvs167
# Summary of the method: as §1
# CaRvs167-3 = biological target: CaRvs167-3
# Summary of the method: as §1
# CaSho1 = biological target: CaSho1
# Summary of the method: as §1
# CaSla1-D1-D2 = biological target: CaSla1-D1-D2
# Summary of the method: as §1
# CaSla1-D3 = biological target: CaSla1-D3
# Summary of the method: as §1
# ScAbp1 = biological target: ScAbp1
# Summary of the method: as §1
# ScBbc1 = biological target: ScBbc1
# Summary of the method: as §1
# ScBem1-D1 = biological target: ScBem1-D1
# Summary of the method: as §1
# ScBzz1-D1 = biological target: ScBzz1-D1
# Summary of the method: as §1
# ScBzz1-D2 = biological target: ScBzz1-D2
# Summary of the method: as §1
# ScCyk3 = biological target: ScCyk3
# Summary of the method: as §1
# ScFus1 = biological target: ScFus1
# Summary of the method: as §1
# ScHof1 = biological target: ScHof1
# Summary of the method: as §1
# ScHse1 = biological target: ScHse1
# Summary of the method: as §1
# ScLsb1 = biological target: ScLsb1
# Summary of the method: as §1
# ScLsb2 = biological target: ScLsb2
# Summary of the method: as §1
# ScLsb3 = biological target: ScLsb3
# Summary of the method: as §1
# ScLsb4 = biological target: ScLsb4
# Summary of the method: as §1
# ScMyo3 = biological target: ScMyo3
# Summary of the method: as §1
# ScMyo5 = biological target: ScMyo5
# Summary of the method: as §1
# ScNbp2 = biological target: ScNbp2
# Summary of the method: as §1
# ScPex13 = biological target: ScPex13
# Summary of the method: as §1
# ScRvs167 = biological target: ScRvs167
# Summary of the method: as §1
# ScSho1 = biological target: ScSho1
# Summary of the method: as §1
# ScSla1-D1-D2 = biological target: ScSla1-D1-D2
# Summary of the method: as §1
# ScSla1-D3 = biological target: ScSla1-D3
# Summary of the method: as §1
# SpAbp1-D1 = biological target: SpAbp1-D1
# Summary of the method: as §1
# SpBbc1 = biological target: SpBbc1
# Summary of the method: as §1
# SpBzz1-D1 = biological target: SpBzz1-D1
# Summary of the method: as §1
# SpBzz1-D2 = biological target: SpBzz1-D2
# Summary of the method: as §1
# SpCyk3 = biological target: SpCyk3
# Summary of the method: as §1
# SpHof1 = biological target: SpHof1
# Summary of the method: as §1
# SpHof1-2 = biological target: SpHof1-2
# Summary of the method: as §1
# SpHof1-3 = biological target: SpHof1-3
# Summary of the method: as §1
# SpHse1 = biological target: SpHse1
# Summary of the method: as §1
# SpLsb1 = biological target: SpLsb1
# Summary of the method: as §1
# SpLsb4 = biological target: SpLsb4
# Summary of the method: as §1
# SpMyo1 = biological target: SpMyo1
# Summary of the method: as §1
# SpNbp2 = biological target: SpNbp2
# Summary of the method: as §1
# SpPex13 = biological target: SpPex13
# Summary of the method: as §1
# SpRvs167 = biological target: SpRvs167
# Summary of the method: as §1
# SpSla1-D1-D2 = biological target: SpSla1-D1-D2
# Summary of the method: as §1
# SpSla1-D3 = biological target: SpSla1-D3
# Summary of the method: as §1
binder,measurement,setting,value
SSTPTTPERPKRKSG,SPOT peptide array binding signal intensity,AgAbp1,128
same,SPOT peptide array binding signal intensity,AgBbc1,2110
same,SPOT peptide array binding signal intensity,AgBem1-D1,≤ 0
same,SPOT peptide array binding signal intensity,AgBzz1-D1,36.5
same,SPOT peptide array binding signal intensity,AgBzz1-D2,21
same,SPOT peptide array binding signal intensity,AgCyk3,2
same,SPOT peptide array binding signal intensity,AgFus1,≤ 0
same,SPOT peptide array binding signal intensity,AgHof1,≤ 0
same,SPOT peptide array binding signal intensity,AgHse1,≤ 0
same,SPOT peptide array binding signal intensity,AgLsb1,1
same,SPOT peptide array binding signal intensity,AgLsb4,602
same,SPOT peptide array binding signal intensity,AgMyo5,≤ 0
same,SPOT peptide array binding signal intensity,AgNbp2,≤ 0
same,SPOT peptide array binding signal intensity,AgRvs167,18.3
same,SPOT peptide array binding signal intensity,AgSho1,≤ 0
same,SPOT peptide array binding signal intensity,AgSla1-D1-D2,≤ 0
same,SPOT peptide array binding signal intensity,AgSla1-D3,1.25
same,SPOT peptide array binding signal intensity,CaAbp1-D1,514
same,SPOT peptide array binding signal intensity,CaAbp1-D2,1000
same,SPOT peptide array binding signal intensity,CaBbc1,2820
same,SPOT peptide array binding signal intensity,CaBem1-D1,8
same,SPOT peptide array binding signal intensity,CaBzz1-D1,63.5
same,SPOT peptide array binding signal intensity,CaBzz1-D2,36.2
same,SPOT peptide array binding signal intensity,CaCyk3,166
same,SPOT peptide array binding signal intensity,CaFus1,48.5
same,SPOT peptide array binding signal intensity,CaHof1,0.5
same,SPOT peptide array binding signal intensity,CaHse1,≤ 0
same,SPOT peptide array binding signal intensity,CaLsb1,≤ 0
same,SPOT peptide array binding signal intensity,CaLsb4,7900
same,SPOT peptide array binding signal intensity,CaMyo5,0.25
same,SPOT peptide array binding signal intensity,CaNbp2,28.5
same,SPOT peptide array binding signal intensity,CaRvs167,110
same,SPOT peptide array binding signal intensity,CaRvs167-3,≤ 0
same,SPOT peptide array binding signal intensity,CaSho1,9.5
same,SPOT peptide array binding signal intensity,CaSla1-D1-D2,480
same,SPOT peptide array binding signal intensity,CaSla1-D3,≤ 0
same,SPOT peptide array binding signal intensity,ScAbp1,66
same,SPOT peptide array binding signal intensity,ScBbc1,2030
same,SPOT peptide array binding signal intensity,ScBem1-D1,3
same,SPOT peptide array binding signal intensity,ScBzz1-D1,15
same,SPOT peptide array binding signal intensity,ScBzz1-D2,7.5
same,SPOT peptide array binding signal intensity,ScCyk3,≤ 0
same,SPOT peptide array binding signal intensity,ScFus1,≤ 0
same,SPOT peptide array binding signal intensity,ScHof1,≤ 0
same,SPOT peptide array binding signal intensity,ScHse1,33.5
same,SPOT peptide array binding signal intensity,ScLsb1,260
same,SPOT peptide array binding signal intensity,ScLsb2,1
same,SPOT peptide array binding signal intensity,ScLsb3,5780
same,SPOT peptide array binding signal intensity,ScLsb4,836
same,SPOT peptide array binding signal intensity,ScMyo3,≤ 0
same,SPOT peptide array binding signal intensity,ScMyo5,≤ 0
same,SPOT peptide array binding signal intensity,ScNbp2,≤ 0
same,SPOT peptide array binding signal intensity,ScPex13,78.2
same,SPOT peptide array binding signal intensity,ScRvs167,902
same,SPOT peptide array binding signal intensity,ScSho1,≤ 0
same,SPOT peptide array binding signal intensity,ScSla1-D1-D2,290
same,SPOT peptide array binding signal intensity,ScSla1-D3,15
same,SPOT peptide array binding signal intensity,SpAbp1-D1,85
same,SPOT peptide array binding signal intensity,SpBbc1,22.2
same,SPOT peptide array binding signal intensity,SpBzz1-D1,64
same,SPOT peptide array binding signal intensity,SpBzz1-D2,≤ 0
same,SPOT peptide array binding signal intensity,SpCyk3,≤ 0
same,SPOT peptide array binding signal intensity,SpHof1,2.5
same,SPOT peptide array binding signal intensity,SpHof1-2,2
same,SPOT peptide array binding signal intensity,SpHof1-3,177
same,SPOT peptide array binding signal intensity,SpHse1,11
same,SPOT peptide array binding signal intensity,SpLsb1,1030
same,SPOT peptide array binding signal intensity,SpLsb4,8450
same,SPOT peptide array binding signal intensity,SpMyo1,≤ 0
same,SPOT peptide array binding signal intensity,SpNbp2,≤ 0
same,SPOT peptide array binding signal intensity,SpPex13,≤ 0
same,SPOT peptide array binding signal intensity,SpRvs167,450
same,SPOT peptide array binding signal intensity,SpSla1-D1-D2,8
same,SPOT peptide array binding signal intensity,SpSla1-D3,≤ 0
